# Measurements as given in PubChem BioAssay (NCATS).
# Unmarked numbers belong to inactive results. Results filed as inconclusive are left out. A call without a number means that no potency is given here. Active and inactive are the calls of the source. The call rests on the fitted dose curve; in most records, active means well fitted curve in the direction sought with a large enough effect; inconclusive means small, poorly fitted or top-dose-only effect, or another doubt; inactive means no such curve, though single readings can be large; an effect the other way counts as inactive or inconclusive.
# Assays:
# [1] = test system: Nanoluciferase (engineered Oplophorus gracilirostris luciferase); assay: Primary Nanoluciferase (NLuc) qHTS assay for identification of artifact compounds. (AID 1845222); settings: NLuc-conditioned medium, Nano-Glo luminescence, 5 min; series mostly up to 54.1 µM;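 further: NLuc secreted into diluted conditioned medium of S16 cells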
# Method in brief: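 NLuc from S16 cell medium (1:55) plus test compounds, 15 min, room temperature. Luminescence after Nano-Glo (1:100) addition, 5 min.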
# [2] = Primary redox qHTS assay for identification of artifact compounds. (AID 1845223); settings: Amplex Red/HRP redox cycling with DTT, fluorescence; series mostly up to 53.8 µM
# Method in brief: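 Redox-cycling detection via DTT (250 uM final) oxidation coupled to Amplex Red (25 uM)/HRP (250 mU/mL) in HBSS. 15 min preincubation plus 30 min after DTT, room temperature. Ex/Em 525/598 nm; 4-parameter Hill fit against DMSO and 10 uM DA3003.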
# [3] = molecular target: Cytochrome P450 3A4 (Homo sapiens) (UniProt P08684); assay: qHTS for inhibitors of CYP3A4 against the NCATS DSHEA and TCM libraries (AID 1919971); settings: recombinant CYP3A4 enzyme activity, luminescence qHTS; series mostly up to 34.1 µM;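 further: inhibition lowers luminescence from luciferin made by CYP3A4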
# Method in brief: (§1)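 Substances were tested against enzyme with a pro-luciferin substrate; minus-enzyme wells served as background. After NADPH-initiated oxidation (30-45 min, RT), light was generated with P450-Glo reagent.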
# [4] = molecular target: Cytochrome P450 2D6 (Homo sapiens) (UniProt P10635); assay: qHTS for inhibitors of CYP2D6 against the NCATS DSHEA and TCM libraries (AID 1919972); settings: CYP2D6 enzymatic inhibition, luminescence qHTS; series mostly up to 34.1 µM
# Method in brief: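 qHTS, concentration–response format with most substances from 19.5 nM. CYP2D6 + pro-luciferin substrate, 15 min with compound, then 1x NADPH regen, 30–45 min RT dark. Glo detection 30 min, luminescence. Quinidine control.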
# [5] = molecular target: Cytochrome P450 2C9 (Homo sapiens) (UniProt P11712); assay: qHTS for inhibitors of CYP2C9 against the NCATS DSHEA and TCM libraries (AID 1919973); settings: recombinant CYP2C9 enzyme activity, luminescence; series mostly up to 34.1 µM;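 further: luminogenic pro-luciferin CYP2C9 substrate turned into luciferin with NADPH regeneration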
# Method in brief: as §1
# [6] = molecular target: Cytochrome P450 2C19 (Homo sapiens) (UniProt P33261); assay: qHTS for inhibitors of CYP2C19 against the NCATS DSHEA and TCM libraries (AID 1919974); settings: CYP2C19 enzyme inhibition, luminescence qHTS; series mostly up to 34.1 µM;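 further: luminescence from luciferin released by CYP2C19 oxidation of a pro-luciferin substrate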
# Method in brief: as §1
# [7] = KB-3-1 P-gp reporter qHTS against the NCATS DSHEA and TCM libraries (AID 1919975); settings: KB-3-1 parental cells, CellTiter-Glo luminescence viability, 72 h; series mostly up to 26.1 µM
# Method in brief: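 Parental KB-3-1 cells, 500 cells/well, in DMEM with 10% FBS, exposed 72 h at 37 C to compounds in concentration-response. Viability read by CellTiter-Glo luminescence after 30 min at room temperature.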
# [8] = molecular target: Cytochrome P450 1A2 (Homo sapiens) (UniProt P05177); assay: qHTS for inhibitors of CYPIA2 against the NCATS DSHEA and TCM libraries (AID 1919976); settings: recombinant CYP1A2 enzyme activity, luminescence; series mostly up to 37 µM
# Method in brief: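 Luminescence read-out: pro-luciferin converted to D-luciferin by CYP1A2, detected with P450-Glo reagent after 30 min RT. Enzyme plus substrate got compounds for 15 min RT; NADPH regeneration solution (final 1x) started a 30-45 min reaction, light-protected.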
# [9] = KB-8-5-11 P-gp reporter qHTS against the NCATS DSHEA and TCM libraries (AID 1919977); settings: KB-8-5-11 cells; series mostly up to 26.1 µM
# Method in brief: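 P-gp-overexpressing KB-8-5-11 cells were screened in colchicine-free medium at 500 cells/well, as a titration series. Cells were exposed for 72 h at 37C. Viability was read by CellTiter-Glo luminescence after 30 min at room temperature.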
# [10] = qHTS Counterscreen for compound interference against the NCATS DSHEA and TCM libraries (AID 1919978); settings: firefly luciferase detection reagent interference, luminescence;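 further: compounds preincubated with 1 µM D-luciferin or buffer before detection reagent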
# Method in brief: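 Firefly luciferase detection reagent was added after compounds (19.5 nM–39.8 uM final) had been incubated 15 min at room temperature with 1 uM D-luciferin or with 100 mM phosphate buffer alone. Luminescence was read after 30 min at room temperature.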
# Cytochrome P450 2D6 (Homo sapiens), sequence (P10635 whole entry, looked up): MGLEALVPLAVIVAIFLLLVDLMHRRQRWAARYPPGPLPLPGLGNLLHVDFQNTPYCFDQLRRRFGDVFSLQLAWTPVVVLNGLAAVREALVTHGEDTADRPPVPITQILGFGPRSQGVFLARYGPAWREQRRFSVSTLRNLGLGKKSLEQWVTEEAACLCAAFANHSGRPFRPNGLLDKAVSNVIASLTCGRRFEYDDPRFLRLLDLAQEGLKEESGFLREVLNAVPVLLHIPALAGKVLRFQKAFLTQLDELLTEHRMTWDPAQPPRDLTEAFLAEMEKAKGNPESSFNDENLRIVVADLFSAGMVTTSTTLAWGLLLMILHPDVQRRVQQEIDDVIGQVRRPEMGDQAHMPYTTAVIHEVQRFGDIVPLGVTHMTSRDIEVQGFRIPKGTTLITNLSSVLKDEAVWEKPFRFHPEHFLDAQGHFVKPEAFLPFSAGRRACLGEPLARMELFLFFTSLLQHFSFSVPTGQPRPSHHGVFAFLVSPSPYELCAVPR
# Cytochrome P450 3A4 (Homo sapiens), sequence (P08684 whole entry, looked up): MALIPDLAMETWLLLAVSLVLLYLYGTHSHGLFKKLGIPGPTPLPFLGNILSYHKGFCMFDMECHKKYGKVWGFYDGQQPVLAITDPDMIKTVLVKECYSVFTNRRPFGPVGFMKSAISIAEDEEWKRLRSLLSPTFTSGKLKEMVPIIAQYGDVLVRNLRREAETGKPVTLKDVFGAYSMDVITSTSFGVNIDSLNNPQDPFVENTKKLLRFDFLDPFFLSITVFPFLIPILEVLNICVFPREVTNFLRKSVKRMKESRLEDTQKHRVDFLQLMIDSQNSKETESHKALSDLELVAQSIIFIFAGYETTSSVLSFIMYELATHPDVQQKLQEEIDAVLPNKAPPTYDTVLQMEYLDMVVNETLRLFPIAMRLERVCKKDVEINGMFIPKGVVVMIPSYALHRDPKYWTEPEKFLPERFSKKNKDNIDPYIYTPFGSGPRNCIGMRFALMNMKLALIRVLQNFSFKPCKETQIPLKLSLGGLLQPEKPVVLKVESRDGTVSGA
# Cytochrome P450 2C9 (Homo sapiens), sequence (P11712 whole entry, looked up): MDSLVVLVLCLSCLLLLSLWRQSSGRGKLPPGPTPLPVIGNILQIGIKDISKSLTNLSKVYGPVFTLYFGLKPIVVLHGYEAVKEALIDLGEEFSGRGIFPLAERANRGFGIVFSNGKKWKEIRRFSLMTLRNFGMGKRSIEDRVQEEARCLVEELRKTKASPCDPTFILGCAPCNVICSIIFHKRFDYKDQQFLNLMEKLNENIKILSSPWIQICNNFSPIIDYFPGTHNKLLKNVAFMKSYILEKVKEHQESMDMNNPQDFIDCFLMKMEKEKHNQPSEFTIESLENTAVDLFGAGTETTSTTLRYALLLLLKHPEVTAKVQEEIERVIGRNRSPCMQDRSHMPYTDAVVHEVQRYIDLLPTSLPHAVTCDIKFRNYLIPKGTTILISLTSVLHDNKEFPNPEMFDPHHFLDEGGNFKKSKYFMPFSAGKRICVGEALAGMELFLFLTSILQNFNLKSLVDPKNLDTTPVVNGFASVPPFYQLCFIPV
# Cytochrome P450 1A2 (Homo sapiens), sequence (P05177 whole entry, looked up): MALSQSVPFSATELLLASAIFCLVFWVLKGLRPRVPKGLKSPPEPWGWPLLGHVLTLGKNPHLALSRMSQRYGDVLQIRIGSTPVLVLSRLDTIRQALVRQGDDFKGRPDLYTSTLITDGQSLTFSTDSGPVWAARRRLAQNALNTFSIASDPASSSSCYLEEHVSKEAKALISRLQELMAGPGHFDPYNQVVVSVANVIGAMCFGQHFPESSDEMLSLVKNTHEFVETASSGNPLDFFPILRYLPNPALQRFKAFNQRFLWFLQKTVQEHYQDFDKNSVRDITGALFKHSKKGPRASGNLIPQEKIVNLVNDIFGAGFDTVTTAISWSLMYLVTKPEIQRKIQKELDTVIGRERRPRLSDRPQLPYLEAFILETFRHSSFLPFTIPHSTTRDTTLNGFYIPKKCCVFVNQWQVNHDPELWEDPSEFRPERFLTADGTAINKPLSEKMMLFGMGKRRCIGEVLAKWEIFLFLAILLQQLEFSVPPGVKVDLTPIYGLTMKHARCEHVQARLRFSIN
# Cytochrome P450 2C19 (Homo sapiens), sequence (P33261 whole entry, looked up): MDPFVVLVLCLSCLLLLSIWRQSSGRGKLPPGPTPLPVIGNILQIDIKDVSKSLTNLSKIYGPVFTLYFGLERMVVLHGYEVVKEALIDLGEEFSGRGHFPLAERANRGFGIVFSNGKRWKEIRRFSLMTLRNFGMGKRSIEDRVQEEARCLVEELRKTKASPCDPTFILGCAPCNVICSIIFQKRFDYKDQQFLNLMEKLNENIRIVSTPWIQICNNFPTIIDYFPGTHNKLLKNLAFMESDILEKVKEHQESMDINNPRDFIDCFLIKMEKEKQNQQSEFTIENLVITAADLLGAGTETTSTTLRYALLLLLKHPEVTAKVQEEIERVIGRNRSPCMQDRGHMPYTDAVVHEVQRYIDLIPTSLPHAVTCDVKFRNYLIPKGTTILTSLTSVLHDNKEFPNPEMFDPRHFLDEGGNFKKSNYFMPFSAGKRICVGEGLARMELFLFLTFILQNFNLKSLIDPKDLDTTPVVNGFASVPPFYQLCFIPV
structure (smiles),measurement,setting,value
CC(C)C1(OO)C=C2C(=O)CC3C(C)(C(=O)O)CCCC3(C)C2CC1 (stereo not drawn),outcome,[1],inactive
same,outcome,[2],inactive
CNC(C)C(O)c1ccc(O)cc1 (stereo not drawn),outcome,[3],inactive
same,outcome,[4],inactive
same,outcome,[5],inactive
same,Potency,[6],inactive
same,outcome,[7],inactive
same,outcome,[8],inactive
same,outcome,[9],inactive
same,max response,[10],-3.49%
O=C1C[C@@H]2OCC=C3CN4CC[C@]56c7ccccc7N1[C@H]5[C@H]2[C@H]3C[C@H]46,outcome,[1],inactive
same,outcome,[2],inactive
O=C/C=C/c1ccccc1,outcome,[3],inactive
same,outcome,[4],inactive
same,outcome,[5],inactive
same,outcome,[7],inactive
same,outcome,[8],inactive
same,outcome,[9],inactive
same,max response,[10],1.86%
CN1[C@@H]2CC[C@H]1CC(OC(=O)C1C=Nc3ccccc31)C2 (stereo partly drawn),outcome,[1],inactive
same,outcome,[2],inactive
COC(=O)C1(C)CCC(=O)C2(C)c3c(O)cc(C(C)C)cc3C(O)C(OC(C)=O)C12 (stereo not drawn),outcome,[1],inactive
same,outcome,[2],inactive
C=CC(C)(O)CC/C=C(\C)C(=O)O[C@H]1[C@H](O)[C@@H](CO)O[C@@H](OC(=O)[C@]23CCC(C)(C)CC2C2=CCC4[C@@]5(C)CC[C@H](O[C@@H]6O[C@H](CO[C@@H]7OC[C@H](O)[C@H](O)[C@H]7O[C@@H]7OC[C@@H](O)[C@H](O)[C@H]7O)[C@@H](O)[C@H](O)[C@H]6O)C(C)(C)C5CC[C@@]4(C)[C@]2(C)CC3)[C@@H]1OC1OC(C)C(O[C@@H]2OC[C@@H](O)[C@H](O[C@@H]3OC[C@@H](O)[C@H](O)[C@H]3O)[C@H]2O)C(O)C1O (stereo partly drawn),"activity, negative = inhibition",[1],1.73% [at 11.6 µM]
same,redox activity (% of DA3003),[2],-6.27% [at 11.5 µM]
CN1CCC[C@@H]1Cc1c[nH]c2ccc(Nc3ncccc3[N+](=O)[O-])cc12,outcome,[2],inactive
C/C=C(\C)C(=O)OC1CC2C(CC=C3CC(OC4CC(OC)C(OC5CC(OC)C(OC6OC(C)C(OC7OC(CO)C(O)C(O)C7O)C(OC)C6O)C(C)O5)C(C)O4)CCC32C)C2(O)CCC(C(C)=O)C12C (stereo not drawn),"activity, negative = inhibition",[1],4.82% [at 11.6 µM]
same,redox activity (% of DA3003),[2],4.57% [at 11.5 µM]
Oc1ccc2c3c1O[C@H]1[C@H](N(CCCl)CCCl)CC[C@@]4(O)[C@@H](C2)N(CC2CC2)CC[C@]314,"activity, negative = inhibition",[1],1.59% [at 11.6 µM]
same,redox activity (% of DA3003),[2],-0.579% [at 11.5 µM]
CC(=O)OC12C(O)C(C)C3(O)C4C=C(C)C(=O)C4CC(CO)=CC3C1C2(C)C (stereo not drawn),outcome,[1],inactive
same,outcome,[2],inactive
COC1CC(O[C@H]2CC[C@]3(C=O)C4CC[C@]5(C)[C@@H](C6=CC(=O)OC6)CC[C@]5(O)[C@@H]4CC[C@]3(O)C2)OC(C)C1O[C@@H]1O[C@H](CO)[C@@H](O)[C@H](O)[C@H]1O (stereo partly drawn),outcome,[1],inactive
same,outcome,[2],inactive
C/C=C(\C)C(=O)OC1CC2C(C)(C)OC(=O)CC(OC(C)=O)C2(C)C2CC(OC(=O)C(C)C)C3(C)C(c4ccoc4)CC4OC43C12C (stereo not drawn),outcome,[1],inactive
same,outcome,[2],inactive
CCC1NC(=O)C2C(Cl)C(Cl)CN2C(=O)C(C(C)O)NC(=O)CC(c2ccccc2)NC(=O)C(CO)NC1=O (stereo not drawn),outcome,[1],inactive
same,outcome,[2],inactive
COc1cc(C(=O)O[C@H]2[C@@H]3C=CO[C@@H](O[C@@H]4O[C@H](CO)[C@@H](O)[C@H](O)[C@H]4O)[C@@H]3[C@@]3(CO)O[C@@H]23)ccc1O,outcome,[1],inactive
same,outcome,[2],inactive
COC1CC(O[C@H]2CC[C@@]3(C)C(=CCC4C3C(O)[C@@H](O)[C@]3(C)[C@@H](C(C)=O)CC[C@]43O)C2)OC(C)C1OC1CC(OC)C(OC2OC(C)C(O)C(O)C2O)C(C)O1 (stereo partly drawn),"activity, negative = inhibition",[1],4.68% [at 11.6 µM]
same,redox activity (% of DA3003),[2],8.26% [at 11.5 µM]
Cc1c(Cl)cccc1S(=O)(=O)Nc1nc(CC(=O)N2CCN(C)CC2)cs1,outcome,[2],inactive
CC1C/C=C/C(O)C(O)CC/C=C/c2cc(O)cc(O)c2C(=O)O1 (stereo not drawn),outcome,[1],inactive
same,outcome,[2],inactive
N#CC(OC1OC(COC2OC(CO)C(O)C(O)C2O)C(O)C(O)C1O)c1ccccc1 (stereo not drawn),outcome,[1],inactive
same,outcome,[2],inactive
CC(CCc1ccc(O)cc1)O[C@@H]1O[C@H](CO[C@H]2OC[C@](O)(CO)[C@H]2O)[C@@H](O)[C@H](O)[C@H]1O (stereo partly drawn),outcome,[1],inactive
same,outcome,[2],inactive
O=C(N1CCOCC1)N1CCN(c2ccc(Cl)cc2)CC1,outcome,[1],inactive
same,outcome,[2],inactive
C[C@H](NC(=O)Cc1cc(F)cc(F)c1)C(=O)N[C@@H]1N=C(c2ccccc2)c2ccccc2N(C)C1=O,outcome,[1],inactive
same,outcome,[2],inactive
